# Results published in PubChem BioAssay AID540351 (The Scripps Research Institute Molecular Screening Center, 2011).
# Unmarked numbers belong to inactive results. The rule behind the calls is not given here.
# System: Phorbol Ester
# Test: selectivity profiling over binding targets, CYP450 – biochemical, Ricerca HitProfilingScreen, selectivity assay for S1P3 agonist project, profiling panel (AID 540351)
# Conditions: Ricerca receptor/enzyme binding panel plus CYP450, at 30 µM, active compounds read high
compound,measurement,value
O=C(c1cc(C2CC2)on1)N(C1CCCCC1)C1CCCCC1,inhibition,-19%
